Tested on: Vero E6 infected with SARS-CoV-2
Assay: inhibition of SARS-CoV-2 cytopathic effect; higher = more antiviral protection, active = above 15
Conditions: 48 h

Measured: inhibition of SARS-CoV-2 cytopathic effect

O=C1OC(OC(=O)c2cccnc2Nc2cccc(C(F)(F)F)c2)c2ccccc21 (stereo not given) [talniflumate]
inactive: 1 nM 2.12% | 8.33 nM -1.23% | 100 nM -2.09% | 833.33 nM 0.94% | 10000 nM 0.53%

CNc1ccc([N+](=O)[O-])cc1-n1cnc(-c2ccc(C(F)(F)F)cc2)c1
inactive: 1 nM 1.34% | 8.33 nM 1.42% | 100 nM 0.62% | 833.33 nM 1.02% | 10000 nM -0.19%

CCN1CCN(c2ccc(Nc3cc(N(C)C(=O)Nc4c(Cl)c(OC)cc(OC)c4Cl)ncn3)cc2)CC1
inactive: 1 nM -2.08% | 8.33 nM -5.16% | 100 nM 0.14% | 833.33 nM -2.75%
active: 10000 nM 23.9%

COc1ccc(NS(=O)(=O)c2ccc(/N=N/c3ccc(O)c(C(=O)O)c3)cc2)nn1 [salazodine]
inactive: 1 nM 0.92% | 8.33 nM 3.48% | 100 nM 1.53% | 833.33 nM -1.71% | 10000 nM -1.01%

Nc1nc2ccc(Cl)cc2c2nc(-c3ccco3)nn12
inactive: 1 nM 3.02% | 8.33 nM 1.43% | 100 nM -1.65% | 833.33 nM -3.37% | 10000 nM 1.46%

CCOC(=O)CCNc1cc(N2CCc3ccccc3CC2)nc(-c2ccccn2)n1
inactive: 1 nM -5.53% | 8.33 nM 0.27% | 100 nM 1.52% | 833.33 nM 1.83% | 10000 nM -0.53%

CCCN(CCC)CCc1ccc(OC)c(OCCc2ccccc2)c1
inactive: 1 nM -1.09% | 8.33 nM -0.82% | 100 nM 0.93% | 833.33 nM 0.13% | 10000 nM -2.05%

CSCC1CN(/N=C/c2ccc([N+](=O)[O-])o2)C(=O)O1 (stereo not given) [inimur]
inactive: 1 nM -1.14% | 8.33 nM -0.35% | 100 nM 2.9% | 833.33 nM 1.93% | 10000 nM 0.52%

Clc1cccc(-n2nnnc2NCc2ccccc2Oc2ccccn2)c1Cl
inactive: 1 nM 1.27% | 8.33 nM -1.76% | 100 nM -3.85% | 833.33 nM 0.18% | 10000 nM 1.67%

O=C1c2cccc3c2[C@H](CCC3)CN1[C@@H]1CN2CCC1CC2 [palonosetron]
inactive: 1 nM -2.25% | 8.33 nM -0.74% | 100 nM -0.65% | 833.33 nM -0.13% | 10000 nM -0.75%

Cc1nc2ccccc2c(-c2ccc3c4c(ccnc24)CCO3)c1[C@H](OC(C)(C)C)C(=O)O
inactive: 1 nM -1.93% | 8.33 nM -2.73% | 100 nM -4.38% | 833.33 nM -4.78% | 10000 nM -3.59%

CCN(CC)CCOc1ccccc1C(=O)CCc1ccccc1 [etafenone]
inactive: 1 nM 1.2% | 8.33 nM 0.17% | 100 nM -0.61% | 833.33 nM 0.23% | 10000 nM -3.07%

CCS(=O)(=O)CCn1c([N+](=O)[O-])cnc1C [tinidazole]
inactive: 1 nM -3.22% | 8.33 nM -2.91% | 100 nM 1.02% | 833.33 nM 4.13% | 10000 nM -0.87%

CCC1NC(=O)c2cc(S(N)(=O)=O)c(Cl)cc2N1 (stereo not given) [quinethazone]
inactive: 1 nM -8.29% | 8.33 nM -6.61% | 100 nM -4.32% | 833.33 nM -5.24% | 10000 nM -5.16%

Cc1cc2nc3c(=O)[nH]c(=O)nc-3n(C[C@H](O)[C@H](O)[C@H](O)CO)c2cc1C [riboflavin]
inactive: 1 nM -3.6% | 8.33 nM -1.59% | 100 nM -1.7% | 833.33 nM 0.03% | 10000 nM 0.32%

NCCc1ccc(O)c(O)c1 [dopamine]
inactive: 1 nM -0.56% | 8.33 nM 0.74% | 100 nM -0.35% | 833.33 nM 0.38% | 10000 nM 0.14%

Oc1ccc(-c2nc3cc(O)cc(Br)c3o2)cc1
inactive: 1 nM 0.68% | 8.33 nM 1.49% | 100 nM 2.09% | 833.33 nM 4.89% | 10000 nM 2.95%

O=C(O)CNC(=O)C(CS)Cc1ccccc1 (stereo not given) [thiorphan]
inactive: 1 nM -4.27% | 8.33 nM -1.61% | 100 nM -5.99% | 833.33 nM -4.04% | 10000 nM -6.09%

CC[C@@H](C(N)=O)N1CCCC1=O [levetiracetam]
inactive: 1 nM 0.86% | 8.33 nM 0.42% | 100 nM 0.01% | 833.33 nM 0.56% | 10000 nM -0.05%

OCc1c[nH]c2ccccc12 [indole-3-carbinol]
inactive: 1 nM -1.46% | 8.33 nM 0.47% | 100 nM -3.76% | 833.33 nM -0.69% | 10000 nM -14.3%

CNS(=O)(=O)Cc1ccc2[nH]cc(CCN(C)C)c2c1 [sumatriptan]
inactive: 1 nM 1.16% | 8.33 nM 0.24% | 100 nM 1.25% | 833.33 nM 0.28% | 10000 nM -0.08%

CCOC(=O)[C@@H](C)Oc1ccc(Oc2nc3ccc(Cl)cc3o2)cc1 [fenoxaprop-p-ethyl]
inactive: 1 nM 0.1% | 8.33 nM -0.32% | 100 nM -2.57% | 833.33 nM 2.13% | 10000 nM -0.66%

O=C(NOCC(O)CO)c1cc(Br)c(F)c(F)c1Nc1ccc(I)cc1F (stereo not given)
inactive: 1 nM -0.27% | 8.33 nM -0.08% | 100 nM -8.55% | 833.33 nM -10% | 10000 nM -12.5%

O=C(C=Cc1ccccc1)NC(NC(=S)Nc1ccc(Cl)cc1)C(Cl)(Cl)Cl (stereo not given)
inactive: 1 nM 0.51% | 8.33 nM 0.81% | 100 nM -4.17% | 833.33 nM -1.91% | 10000 nM -5.67%

CCSc1ccc2c(c1)N(CCCN1CCN(C)CC1)c1ccccc1S2 [thiethylperazine]
inactive: 1 nM -3.78% | 8.33 nM -1.48% | 100 nM -1.97% | 833.33 nM -4.23%
active: 10000 nM 22.5%

Cn1nnnc1SCC1=C(C(=O)O)N2C(=O)[C@@H](NC(=O)[C@H](OC=O)c3ccccc3)[C@H]2SC1 [cefamandole-nafate]
inactive: 1 nM -1.93% | 8.33 nM -0.03% | 100 nM -2.69% | 833.33 nM -3.24% | 10000 nM -0.65%

O=C1NC(=O)/C(=C/c2ccc3nccc(-c4ccncc4)c3c2)S1
inactive: 1 nM -0.58% | 8.33 nM -1.8% | 100 nM 1.55% | 833.33 nM 2.78% | 10000 nM -1.1%

CCCN1CCC[C@@H]2Cc3n[nH]cc3C[C@H]21 [quinpirol-(-)]
inactive: 1 nM -2.17% | 8.33 nM 2.95% | 100 nM 0.48% | 833.33 nM -2.24% | 10000 nM -0.87%

O=C(O)c1cc(-c2ccc(F)cc2F)ccc1O [diflunisal]
inactive: 1 nM 1.75% | 8.33 nM -3.3% | 100 nM 2.12% | 833.33 nM 1.36% | 10000 nM 0.19%

CCc1c(O)cc(O)c(C(=O)c2ccc(OCCN3CCOCC3)c(OC)c2)c1CC(=O)N(CCOC)CCOC
inactive: 1 nM -1.17% | 8.33 nM -2.57% | 100 nM -1.95% | 833.33 nM -1.17% | 10000 nM 0.48%

Cn1c(NC[C@@H](N)Cc2ccccc2)nc(-c2ccncc2)c(-c2ccc3ccccc3c2)c1=O
active: 10000 nM 32.9%
inactive: 1 nM -0.22% | 8.33 nM 0.05% | 100 nM -0.08% | 833.33 nM 2.09%

N=C(N)N [guanidine]
inactive: 1 nM -0.16% | 8.33 nM 0.17% | 100 nM -2.15% | 833.33 nM -3.58% | 10000 nM -6.14%

C[N+](C)(C)CCOC(N)=O [carbachol]
inactive: 1 nM 1.16% | 8.33 nM 1.84% | 100 nM -1.48% | 833.33 nM 2.68% | 10000 nM 4.16%

O=c1[nH]c(=O)n([C@H]2CCCO2)cc1F (racemic) [ftorafur]
inactive: 1 nM 0.19% | 8.33 nM -1.89% | 100 nM 6.11% | 833.33 nM -0.34% | 10000 nM -2.89%

CC/C=C(\C(=O)N[C@@H]1C(=O)N2C(C(=O)OCOC(=O)C(C)(C)C)=C(COC(N)=O)CS[C@H]12)c1csc(N)n1 [cefcapene-pivoxil]
inactive: 1 nM -0.85% | 8.33 nM -2.87% | 100 nM -0.76% | 833.33 nM 1.69% | 10000 nM -0.26%

CC(C)C[C@@H](NC(=O)[C@H](Cc1ccccc1)NC(=O)CNC(=O)[C@@H](C)NC(=O)[C@@H](N)Cc1ccc(O)cc1)C(=O)O
inactive: 1 nM -0.21% | 8.33 nM 3.3% | 100 nM 1.72% | 833.33 nM 2.13% | 10000 nM 0%

C[C@@H](O)[C@H](N)C(=O)N1CCC[C@H]1C(=O)N1CCC[C@H]1C(=O)N[C@H](C(N)=O)[C@@H](C)O [rapastinel]
inactive: 1 nM -2.84% | 8.33 nM -5.74% | 100 nM 0.55% | 833.33 nM -1.01% | 10000 nM -0.06%

CCCCCCCCCCCCCCCC=O [1-hexadecanal]
inactive: 1 nM 0.5% | 8.33 nM 2.85% | 100 nM -0.54% | 833.33 nM -0.08% | 10000 nM 1.56%

S=P(N1CC1)(N1CC1)N1CC1 [thiotepa]
inactive: 1 nM -0.94% | 8.33 nM 1.88% | 100 nM 0.45% | 833.33 nM -0.47% | 10000 nM 2.21%

CN(N=O)C(=O)N[C@@H](C=O)[C@@H](O)[C@H](O)[C@H](O)CO [streptozotocin]
inactive: 1 nM -2.28% | 8.33 nM -2.25% | 100 nM 2.59% | 833.33 nM 1% | 10000 nM 3.27%

CCCCCCCCCCCCc1ccc(S(=O)(=O)Nc2nncs2)cc1
inactive: 1 nM -0.85% | 8.33 nM 0.48% | 100 nM -0.22% | 833.33 nM -2.3% | 10000 nM -0.65%
